HT1080 IDH1KD tx: qHTS for induction of synthetic lethality in tumor cells producing 2HG: qHTS for the HT-1080-IDH1KD cell line; HT-1080 IDH1 knockdown viability, ATP luminescence, 48 h; Potency, µM (doses to about 46.1 µM), for the others: at the top dose activity, negative = toxicity, usual class: cytotoxic; actives 2% (n = 360,000); AID 686971, 2013;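 also: 0% = DMSO wells and -100% = cell-free medium wells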
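Assay cells: HT-1080 with IDH1 knockdown, 750 per well, RPMI/5% FBS. Exposure: 48 h at 37 °C following 2 h pre-incubation. Read: CellTiter-Glo luminescence; fitted concentration-response, curve class assigned.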
HT1080-NT tox: qHTS for induction of synthetic lethality in tumor cells producing 2HG: qHTS for the HT-1080-NT fibrosarcoma cell line. HT-1080-NT fibrosarcoma viability, CellTiter-Glo ATP luminescence, 48 h. Potency, µM (top dose mostly 46.1 µM), for the others: top-dose activity, negative = less viability, usual class: cytotoxic. actives 1.6% (n = 360,000). AID 686970, 2013;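 also: NT is the 2HG producing partner of a matched IDH1 knockdown line; 0% = DMSO-treated cells and -100% = media-only wells without cells; nearly all actives have a fitted effect of over 55% in size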
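Viability of the 2HG-overproducing fibrosarcoma line after 48 hours of compound exposure at 37 degrees C was determined by luminescence with CellTiter-Glo, and concentration-effect curves were then fitted and categorized.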
KB-3-1 tox: qHTS assay for MDR1-selective chemotherapeutics: Primary screen using the parental adenocarcinoma cell KB-3-1 | AID 1347075, 2019 | Potency, µM (titrated, usually from 46.1 µM), most hits filed as cytotoxic | actives 1.4% (n = 400,000) | KB-3-1 viability, CellTiter-Glo ATP luminescence, 72 h; also: nearly all actives have a fitted effect of over 60% in size
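Cells are dispensed, compounds pinned in, plates held at 37 °C for 72 h, then CellTiter-Glo is added and luminescence read after 10 minutes. Cell line: parental KB-3-1 in phenol-red-free DMEM, 10% FBS.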
KB-V1 MDR tox: qHTS assay for MDR1-selective chemotherapeutics: Primary screen using the drug-selected MDR subline cells KB-V1 | KB-V1 MDR cells viability, CellTiter-Glo, 72 h | Potency, µM (series often up to 46.1 µM), hits mostly cytotoxic | actives 3.4% (n = 400,000); also: nearly all actives have a fitted effect of over 60% in size
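Compound-treated KB-V1 multidrug-resistant cells, 72 h, 37 degrees C; viability by CellTiter-Glo. Fitted qHTS curves give the values.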
Numbers without * were called inactive; i = inactive; ? = inconclusive; . = not tested or not shown; [ ] = remark or other dose. Sampled rows, rich in hits. Any-hit rate of the full collection: about 5.7%. Calls follow the shape of the dose curve; as a rule, active = well fitted curve in the direction sought with a large enough effect; inconclusive = small, poorly fitted or top-dose-only effect, or another doubt; inactive = no such curve, though single readings can be large; an effect the other way counts as inactive or inconclusive. Unless noted, % is scaled to controls: 0 for no effect and ±100 for the full control effect; potency is read from the fitted curve at half-maximal effect.

SMILES	HT1080 IDH1KD tx	HT1080-NT tox	KB-3-1 tox	KB-V1 MDR tox
Cc1nc(SCCc2ccccc2)[nH]c(=O)c1C	-1%	-1%	3.3µM*	3.3µM*
NC(=O)c1ccc(N=Cc2ccc([N+](=O)[O-])s2)cc1	2%	?	?	?
CC(C)=NNC(=O)c1c(O)c2ccccc2[nH]c1=O	-1%	?	i	i
OC(Cc1ccc2ccccc2n1)c1c(Cl)cccc1Cl (stereo not drawn)	.	.	i	i
CC(=O)Nc1nc(COc2ccccc2)cs1	18%	11%	i	i
Cc1ccc(NNC(=O)c2cc(C(C)(C)C)nn2Cc2ccccc2)cc1	-10%	-8%	12µM*	i
CCCCOc1ccc(CSCCN=C(N)N)cc1	26µM*	?	i	i
CCS(=O)(=O)c1ncc(Cl)c(C(=O)Nc2ccc(C)cc2)n1	15µM*	18µM*	?	i
CCOC(=O)C(C)Oc1cccc2c(=O)n(CC(=O)NCc3ccco3)ccc12 (stereo not drawn)	1.6µM*	?	0.73µM*	i
Cc1nc([N+](=O)[O-])cn1CC(=O)c1ccc2c(c1)OCCO2	.	.	i	i
Cc1nc2ncccn2c1-c1csc(NCc2ccco2)n1	-1%	-11%	?	16µM*
Cc1cc2oc(C(=O)Nc3ccc(S(=O)(=O)Nc4onc(C)c4C)cc3)cc(=O)c2cc1C	.	.	i	?
O=C1c2[nH]nc(-c3ccccc3O)c2C(c2ccc(F)cc2)N1Cc1ccco1 (stereo not drawn)	?	?	?	6.5µM*
Cc1ccc(C(=O)Nc2nc3ccc(S(=O)(=O)N4CCCC4)cc3s2)cc1	.	.	i	i
CC1CCN(S(=O)(=O)c2ccc(C(=O)Nc3ccccc3-c3nc4ccccc4[nH]3)cc2)CC1	0%	-1%	?	16µM*
COc1cc2c(cc1NC(=O)CN1C(=O)NC3(CCc4ccccc43)C1=O)oc1ccccc12 (stereo not drawn)	15µM*	23µM*	i	?
COc1ccc(/C=N/NC(=S)NCc2ccccc2)cc1OC	-1%	1%	i	21µM*
COc1ccc(C(=O)/C=C2/C(=O)Nc3ccccc32)cc1	?	?	?	i
N#Cc1ccc(NC(=O)Nc2ccc(Cl)cc2)cc1	?	15µM*	21µM*	?
CCS(=O)(=O)c1c([N+](=O)[O-])ncn1C	?	?	i	i
CCCC(=O)N(C)c1ccc(/C=C2\C=Cc3ccccc32)cc1	.	.	?	i
N#CC[n+]1cccc(Br)c1	.	.	i	i
COc1ccc(-c2cc(NC=O)c3ncc(-c4cccc(C(=O)NCCN(C)C)c4)n3c2)c(OC)c1	23µM*	18µM*	i	i
CCc1ccc(N=C2NC(=O)CS2)cc1	22%	20%	i	?
CCS(=O)(=O)N1CCc2cc(C(=O)NCc3ccc(Cl)cc3)ccc21	.	.	i	i
CC(NC1CCN(Cc2ccccc2)CC1)c1ccc(F)cc1 (stereo not drawn)	-23%	-21%	i	i
COc1ccc(N(C(=O)c2cccnc2)S(=O)(=O)c2ccc3c4c(cccc24)C(=O)N3C)cc1	?	?	i	16µM*
O=C(Nc1ccc(Cc2ccncc2)cc1)c1ccc([N+](=O)[O-])o1	5.2µM*	3.7µM*	?	i
O=C(COc1ccc(Cl)cc1Cl)Nc1ccccn1	10µM*	-25%[9.24 µM]	?	?
COc1cccc(NC(=O)N2CCCC(C(=O)Nc3ccccc3OC)C2)c1 (stereo not drawn)	14%	8%	i	21µM*

Source: PubChem BioAssay (National Center for Advancing Translational Sciences (NCATS))
